From PubChem BioAssay AID651791 (National Center for Advancing Translational Sciences (NCATS), 2012) come the findings set out here.

Records with an inconclusive call do not appear. Calls of active or inactive are those of the source. Calls follow the shape of the dose curve; as a rule, active = well fitted inhibition curve with a large enough effect; inconclusive = small, poorly fitted or top-dose-only effect; inactive = no such curve, though single readings can be large or run the other way.

This assay is described as follows: InCell qHTS Assay for Inhibitors of the mTORC1 Signaling Pathway in MEF (Tsc2-/-, p53-/-) Cells: Hit Validation.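 Also: phospho-S6 Ser235/236 signal normalized to propidium iodide cell count per well; nearly all actives have a fitted effect of over 75% in size.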 Particulars: phospho-rpS6 immunofluorescence, 24 h; activity change, negative = inhibition: at 38.3 µM (top of the series). A general note: Quantitative high-throughput screening tests each substance at several concentrations.
Potency is read from the fitted curve at half-maximal effect.

With `CCOc1ccc(-n2c(C)nc3c(cnn3-c3ccc(C)cc3)c2=O)cc1`, the activity change, negative = inhibition is -100%.
For the compound `CCOc1ccc(NC(=O)CSc2oc(-c3ccc(F)cc3)nc2S(=O)(=O)c2ccc(C)cc2)cc1`, the Potency was 4.65 µM (active).
`CCc1ccc(S(=O)(=O)N(C(=O)Oc2ccccc2)c2ccc3oc(C)c(C(=O)OC)c3c2)cc1`: the activity change, negative = inhibition is -12.1%.
Same read-out and setting: then `COc1ccc(C(C(=O)Nc2ccc(C(C)C)cc2)N(C)C(=O)Cc2cccs2)cc1` (configuration not stated), with -100%.
Turning to `COc1cc(NC(=O)c2cccc3c2C(=O)N(C2CCCCC2)C3)cc(OC)c1OC`, the activity change, negative = inhibition is -100%.
The same measure, in the same setting: then `CCOC(=O)N1CCN(Cc2nc3cc(NC(C)=O)ccc3n2C(C)C)CC1`, with -100%.
As to `CCOC(=O)Cn1c(=O)c2c(nc(N3CCOCC3)n2Cc2ccccc2)n(C)c1=O`, the Potency is 11.7 µM (active).
Turning to `CC(=O)Nc1cccc(NC(=O)C(=O)NCCc2sc(-c3ccccc3)nc2C)c1`, the activity change, negative = inhibition is -9.58%.
Regarding `CCC(=O)C1=C(c2ccc(Cl)cc2)N(C(=O)CC)n2c(C)nnc2S1`, the Potency was 2.61 µM (active).
As for `CCCCN(C)C(=O)CSc1c2c(nc3ccc(Cl)cc13)CCCC2`, the activity change, negative = inhibition was -100%.
Take `CCN(CC)CC(C)CNC(=O)c1cc(-c2ccc(Br)s2)nc2ccccc12` (configuration not stated): the activity change, negative = inhibition was -14.3%.
Still for that read-out and setting: the value for `CCc1ccc(CN(Cc2ccco2)C(=O)c2cc(-c3ccc(C)c(F)c3)on2)cc1` was -100%; that for `COc1cc(C(=O)N(CCCN(C)C)c2nc3c(OC)cccc3s2)cc(OC)c1OC` was -100%; that for `N#C/C(=C\c1ccc(-c2ccc(F)cc2F)o1)c1nc2ccccc2[nH]1` was -27.3%.
Same read-out and setting: then `Cc1ccc(C(=O)c2cn(CC(=O)NCc3ccccc3Cl)c3nc(C)ccc3c2=O)cc1`, with -100%; and `COc1ccc(NC(=O)c2c(NC(=O)COc3ccccc3)sc3c2CCC(C)C3)cc1` (configuration not stated), with -100%.
For `O=C(CC1(O)C(=O)N(CCc2ccccc2)c2ccc(Br)cc21)c1ccccc1O` (configuration not stated), the activity change, negative = inhibition worked out at 1.72%.
On to `COc1ccc(CN2CCN(c3ncnc4sc5c(c34)CCCC5)CC2)cc1F`, for which the activity change, negative = inhibition is -100%.
In the case of `Cc1ccc(C(C)C)c(OCC(=O)Nc2cc(-c3nc4ccccc4[nH]3)ccc2C)c1`, the activity change, negative = inhibition is -100%.
On the same count and under the same terms, then `COc1ccc(C(=O)N2CCN(C(=O)COc3ccc(Br)cc3)CC2)cc1OC`, with -100%; and `CC1=Nc2cc(C(=O)NC3CCCC3)ccc2Sc2ccc(Cl)cc21`, with -100%.
As for `COc1ccc(NC(=O)CSc2nc3ccccc3nc2N2CCC(C)CC2)cc1`, the activity change, negative = inhibition was -100%.
With `COc1ccccc1N1CCN(C(=O)c2cnc(N3CCCCC3)c3ccccc23)CC1`, the activity change, negative = inhibition is -100%.
For `CCN1CCOC(=O)C1CC(=O)Nc1cc(C)ccc1OC` (configuration not stated), the Potency was 13.1 µM (active).
Take `COc1ccc2c(c1)CCc1c(C(=O)Nc3c(C)nn(Cc4ccc(Cl)cc4)c3C)noc1-2`: the activity change, negative = inhibition was -100%.
In the case of `Cc1ccccc1CN1C(=O)C(O)(CC(=O)c2ccccc2)c2cc(Cl)ccc21` (configuration not stated), the activity change, negative = inhibition was -2.04%.
In the case of `O=C(NC1CCN(Cc2ccccc2)CC1)c1ccc(Cn2c(=O)c3ccccc3n(Cc3ccc(F)cc3)c2=O)cc1`, the activity change, negative = inhibition was -100%.
Same read-out and setting: the value for `COc1ccc(Cl)cc1S(=O)(=O)NCc1ccc2c(c1)CCN2C(=O)c1cccc(C)c1` was -8.71%; that for `CN(CCCNC(=O)c1cc2c(Cl)nc3ccccc3c2s1)Cc1ccccc1` was -100%; that for `COc1ccc(OC)c(NC(=O)c2nnn(CC(=O)Nc3ccc(C(C)C)cc3)c2N)c1` was -100%.
Still for that read-out and setting: then `CCCS(=O)(=O)c1c(S(=O)(=O)CCC)c2cc(C(C)(C)C)ccn2c1C(=O)c1ccc(OC)c(OC)c1`, with -100%; and `COc1ccc(OCC(=O)NCc2ccc3c(c2)CCN3C(=O)c2cccc(C)c2)cc1`, with -100%; and `CCC(=O)C1=C(c2ccc(F)cc2)N(C(=O)CC)n2cnnc2S1`, with -21.8%.
Take `O=S(=O)(NCC(c1ccco1)N1CCN(c2ccc(F)cc2)CC1)c1ccccc1` (configuration not stated): the activity change, negative = inhibition is -100%.
Same read-out and setting: the value for `CCOC(=O)c1c(NC(=O)COc2ccc(OC)cc2)sc(C(=O)N(CC)CC)c1C` was -100%; that for `COC(=O)c1ccc(NC(=O)c2nc(-c3ccc(Cl)cc3)n3c2CCCCC3)cc1` was -100%.
With `CCc1ccc(NC(=O)C2CCCN(S(=O)(=O)c3cccc4cccnc34)C2)cc1` (configuration not stated), the activity change, negative = inhibition is -100%.
Consider `Cc1ccc(C)c(S(=O)(=O)NCC(c2ccco2)S(=O)(=O)c2ccc(F)cc2)c1` (configuration not stated), for which the activity change, negative = inhibition is -100%.
As for `Cc1c(C2=CCN(S(=O)(=O)c3ccc(Br)cc3)CC2)c2ccccc2n1CC(=O)N1CCCC1`, the activity change, negative = inhibition is -100%.
Take `Cc1nn(CC(=O)N2CCN(c3ccccc3F)CC2)c(=O)c2cccn12`: the activity change, negative = inhibition is -100%.
On to `CCOc1ccc(C(=O)NCCc2sc(-c3ccc(C)cc3)nc2C)cc1`, for which the activity change, negative = inhibition is -100%.
With `COc1ccccc1N=c1scc(-c2ccc(S(=O)(=O)N3CCCC3)cc2)n1C`, the activity change, negative = inhibition was -100%.
